Source: PubChem (National Center for Advancing Translational Sciences (NCATS))
Rows were chosen to be rich in hits. Some 7.9% of all compounds tested hit in one or more screens of this group.
MCF10A rereplic – induces DNA re-replication in MCF 10a normal breast cells. MCF 10A DNA re-replication, Hoechst nuclear intensity, 48 h. Potency, µM (titrated, usually from 46.1 µM), without a hit: at the highest dose activity, positive = re-replication, most hits filed as activators. 350,000 compounds, 2.9% hits; further: % of control where 0% means no effect; nearly all actives have a fitted effect of over 50% in size
KB-3-1 cytotox – kills parental KB-3-1 adenocarcinoma cells; KB-3-1 viability, CellTiter-Glo ATP luminescence, 72 h; Potency, µM (doses to about 46.1 µM), usual class: cytotoxic; 400,000 compounds, 1.4% hits; AID 1347075; further: on the % scale 0 is the no-effect control and ±100 the full control effect; nearly all actives have a fitted effect of over 60% in size
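Cytotoxicity in the drug-sensitive parental line KB-3-1 was scored as loss of CellTiter-Glo luminescence following 72 h incubation with compound. Values come from curve fitting of normalized concentration-response data.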
HT1080 IDH1KD tx – toxicity to HT-1080 IDH1 knockdown cells (counter line). HT-1080 IDH1 knockdown viability, ATP luminescence, 48 h. Potency, µM (titrated, usually from 46.1 µM), for inactives: top-dose activity, negative = toxicity, hits mostly cytotoxic. 360,000 compounds, 2% hits. AID 686971;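 further: 0% = DMSO wells and -100% = cell-free medium wells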
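Assay cells: HT-1080 with IDH1 knockdown, 750 per well, RPMI/5% FBS. Exposure: 48 h at 37 °C following 2 h pre-incubation. Read: CellTiter-Glo luminescence; fitted concentration-response, curve class assigned.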
SW480 rereplic – induces DNA re-replication in SW480 colon adenocarcinoma cells. 340,000 compounds, 1.8% hits. SW480 DNA re-replication, Hoechst DNA content imaging, 48 h. Potency, µM (titrated, usually from 46.1 µM), for the others: at the highest dose re-replication activation, actives largely listed as activators. AID 624297; further: % of control where 0% means no effect; nearly all actives have a fitted effect of over 55% in size
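Hoechst fluorescence of nuclei (405 nm excitation, 500-530 nm emission) measured by plate-scanning imager after 48 hr compound exposure at 37 C; re-replication scored as increased number of nuclei with elevated intensity.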
HT1080NT lethal – kills 2HG-producing HT-1080-NT fibrosarcoma cells; HT-1080-NT fibrosarcoma viability, CellTiter-Glo ATP luminescence, 48 h; Potency, µM (titrated, usually from 46.1 µM), without a hit: top-dose activity, negative = less viability, actives largely listed as cytotoxic; 360,000 compounds, 1.6% hits; AID 686970;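 further: NT is the 2HG producing partner of a matched IDH1 knockdown line; 0% = DMSO-treated cells and -100% = media-only wells without cells; nearly all actives have a fitted effect of over 55% in size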
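Viability of the 2HG-overproducing fibrosarcoma line after 48 hours of compound exposure at 37 degrees C was determined by luminescence with CellTiter-Glo, and concentration-effect curves were then fitted and categorized.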
KB-V1 MDR tox – KB-V1 MDR subline cytotoxicity; KB-V1 MDR cells viability, CellTiter-Glo, 72 h; Potency, µM (doses to about 46.1 µM), hits mostly cytotoxic; 400,000 compounds, 3.4% hits; further: on the % scale 0 is the no-effect control and ±100 the full control effect; nearly all actives have a fitted effect of over 60% in size
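In this primary screen, KB-V1 cells overexpressing P-gp are incubated with library compounds (lowest to highest concentration) for 72 h at 37 degrees C before a luminescent ATP viability read.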
* hit, by the source's call; i = inactive; u = inconclusive; x = no result given; ! = repeats disagree; [ ] = another dose, or the depositor's remark. The call rests on the fitted dose curve; in most records, active means well fitted curve in the direction sought with a large enough effect; inconclusive means small, poorly fitted or top-dose-only effect, or another doubt; inactive means no such curve, though single readings can be large; an effect the other way counts as inactive or inconclusive. Potency means the concentration at half of the fitted maximal effect.

SMILES	MCF10A rereplic	KB-3-1 cytotox	HT1080 IDH1KD tx	SW480 rereplic	HT1080NT lethal	KB-V1 MDR tox
COc1cc(C(=O)Nc2ccc3c(c2)Cc2ccccc2-3)cc(OC)c1OC	8.2µM*	i	-12.7%	-1.9%	-2.3%	i
CCn1c(C)cc(C(=O)CSc2nnnn2C2CCCC2)c1C	u	i	16.4%	1.3%	20.1%	9.2µM*
CNc1cc([N+](=O)[O-])ccc1OCc1ccccc1	11.1%	i	4.4%	-5.2%	10.2%	i
CCOc1ccc(/C=C2\C(=O)c3ccccc3OC2c2ccccc2)cc1 (stereo not given)	5.17µM*	u	-26.3%	u	11.1%	16.4µM*
CCOC(=O)c1cc(CC)sc1NC(=O)COc1ccc2c(C)cc(=O)oc2c1	-6.9%	i	16.1%	-3.0%	16.3%	i
CN(C)S(=O)(=O)c1ccc(Cl)c(NC(=O)CN2C(=O)NC3(CCCC3)C2=O)c1	1.6%	i	22.3%	-0.2%	21.9%	i
CCN(CC)CCNC(=O)c1cn(CC)c2ccc(S(=O)(=O)N(C)C3CCCCC3)cc2c1=O	4.5%	i	0.7%	u	-1.0%	u
CCCCc1c(-c2ccccc2OC)ncn1CCc1ccccc1Cl	x	u	u	x	u	18.4µM*
C#CCN(C[C@@H]1[C@@H](OC(=O)NCc2ccc(OC)c(OC)c2)[C@@H](OC(=O)NCc2ccc(OC)c(OC)c2)Cn2c(=O)n(CCCCCC)c(=O)n21)S(=O)(=O)c1ccc(C)cc1	x	i	10.6%	x	0.3%	u
CCc1ccc(CNC(=O)c2ccc(-c3nc(CSc4ccc(C)cc4)c(C)o3)cc2)cc1	x	i	x	x	x	i
COc1ccc(NC(=S)NC(=O)c2ccc3c(c2)OCCO3)cc1	2.0%	i	-3.4%	-7.0%	-3.9%	i
CCCCn1c(=N)n(CCOc2ccc(C)cc2)c2ccccc21	u	u	u	18.4µM*	u	u
CCOC(=O)C(CCCCCOc1ccc([N+](=O)[O-])cc1)C(=O)OCC	12.5%	i	-22.8%	2.1%	-7.4%	i
O=C(C(Cl)Cl)N1c2ccccc2OCC1c1ccccc1 (stereo not given)	u	18.4µM*	-19.0%	-0.7%	-10.5%	u
CCN1CCN(Cc2ccc(NC(=O)c3cc(NC(=O)c4nccnc4N)cc(OC)c3)cc2C(F)(F)F)CC1	u	i	-5.3%	-3.5%[9.22 µM]	-21.3%	i
Cc1ccc(CNC(=O)[C@H](C)NC(=O)C2CCN(C(=O)[C@@H](N)CC(C)C)CC2)cc1	-1.1%	i	-1.6%	u	-3.5%	i
CCCCCCCCCC(=O)N/N=C(\C)c1cccnc1	u	i	-14.2%	-0.3%	-1.2%	i
CC(C)(C)NCC(O)COc1c(F)cc(Br)cc1F (stereo not given)	-20.9%	i	0.2%	-5.0%	8.5%	i
CCCCNC(=O)Nc1ccccc1CC	-0.9%	i	13.8%	0.6%	10.2%	i
O=C(NCc1cccnc1)C1CC(c2ccc(Cl)c(Cl)c2)=NO1 (stereo not given)	9.2µM*	u	-29.6%	13.8%	-23.8%	u
CC(C)Cn1nc(C(=O)Nc2cccc(S(=O)(=O)N3CCCC3)c2)c2ccccc2c1=O	17.3%	i	-4.3%	6.6%	-0.3%	4.61µM*
Cn1c(NCc2cccnc2)nc2c1c(=O)n(Cc1ccccc1F)c(=O)n2C	-4.2%	u	-7.8%	-8.0%	-4.7%	14.6µM*
CCc1cccc(NC(=O)Cc2ccc(OC)c(OC)c2)c1	12.5%	u	-10.4%	-6.0%	-9.9%	16.4µM*
Cc1ccc(-n2[nH]c(C)c(/C=N/n3c(C)nc4ccccc4c3=O)c2=O)cc1	4.61µM*	i	11.2µM*	u	17.8µM*	u
CC(C)(CO)NCC(O)COc1ccc2c(c1)CCC2 (stereo not given)	4.8%	i	14.1%	-0.7%	-1.7%	i
SMILES	MCF10A rereplic	KB-3-1 cytotox	HT1080 IDH1KD tx	SW480 rereplic	HT1080NT lethal	KB-V1 MDR tox
CN(C(=S)NC(=O)c1ccccc1Br)C1CCCCC1	-1.0%	i	2.24µM*	5.8µM*	1.58µM*	u
CCOC(=O)C(=Cc1ccc(OCc2ccc([N+](=O)[O-])cc2)c(OC)c1)C(=O)OCC	5.8µM*	u	u	4.61µM*	20.6µM*	20.6µM*
O=C(Nc1ccccc1)N(CCCN1CCOCC1)Cc1cccs1	0.3%	i	3.3%	-7.2%	-8.4%	i
CCc1nc2ccc(Cc3ccc4nc(CC)[nH]c4c3)cc2[nH]1	1.0%	u	-0.7%	3.26µM*	-18.9%	i
CC1CCCN(Cc2c(O)ccc3c(=O)c(-c4nc5ccccc5s4)c(N)oc23)C1 (stereo not given)	20.6µM*	u	18.4µM*	u	u	u
COC(=O)C1=C(O)C2(C(=O)O)CC(C(=O)OC)=C(O)C(C(=O)O)(C1)C2	0.6%	i	2.3%	12.0%	-2.1%	i
CCCCCc1c(CC)ncn1CCc1ccccc1OC	x	16.4µM*	u	x	25.9µM*	u
COc1ccc(S(=O)(=O)N2CCN(C)CC2)cc1	4.9%	i	1.2%	u	0.6%	i
CC1CCCC(C)N1C(=C(Cl)Cl)C(=C1SCCS1)[N+](=O)[O-] (stereo not given)	-10.0%	25.9µM*	-29.3%	-3.0%	-25.1%	u
Cc1cccc(NC(=O)c2ccc(NCC3CCCO3)c([N+](=O)[O-])c2)n1 (stereo not given)	1.0%	i	8.8%	-5.4%	-1.6%	u
COc1ccc(NC(=O)COc2ccc(/C=C/c3cc[n+](C)cc3)cc2OC)cc1	u	u	7.0%	8.2µM*	-2.5%	i
Cc1ccc(S(=O)(=O)CCC(=O)Nc2cccc(S(=O)(=O)N3CCCCCC3)c2)cc1	15.6%	u	7.0%	4.9%	3.2%	9.2µM*
CC12CC3CC(C)(C1)CC(NCc1ccncc1)(C3)C2	7.2%	i	-1.4%	-1.4%	16.5%	i
CC(C)CC[n+]1ccn(-c2nc3ccccc3nc2[N-]S(=O)(=O)c2ccc(Cl)cc2)c1	23.1µM*	i	1.0%	u	-4.4%	i
C=C1CCC[C@]2(C)C[C@H]3OC(=O)C(CNC(CC)CO)[C@H]3CC12 (stereo not given in full)	18.6%	i	20.6µM*	u	u	i
O=[N+]([O-])c1cccc(-c2cc(-c3cc(Br)ccc3O)[nH]n2)c1	14.3%	20.6µM*	u	u	u	20.6µM*
COc1ccc(/C=C/c2cc(C(F)(F)F)[nH]c(=O)n2)cc1OC	u	u	-28.3%	16.4µM*	-5.8%	i
